Test results published in PubChem BioAssay (NCATS).
Inconclusive results are not listed. A call without a number means that no potency is given here. A number with no mark means an inactive call. Activity calls are given as the source filed them. The call rests on the fitted dose curve; in most records, active means well fitted curve in the direction sought with a large enough effect; inconclusive means small, poorly fitted or top-dose-only effect, or another doubt; inactive means no such curve, though single readings can be large; an effect the other way counts as inactive or inconclusive.

Legend:
[1] = qHTS of pediatric cancer cell lines to identify multiple opportunities for drug repurposing: Primary screen for MG 63 (6-TG R) cells (AID 1347105); details: MG 63 (6-TG R) viability, CellTiter-Glo, 48 h; series mostly up to 46 µM; further: nearly all actives have a fitted effect of over 50% in size
Outline: (§1)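 Cells plated at 500-1,000/well in growth medium, compounds added after 5 h. MIPE tested at 11 points (from 0.78 nM), NPC at 8 points (from 0.59 nM). CellTiter-Glo luminescence after 48 h; concentration-response curves from primary screen.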

[2] = qHTS of pediatric cancer cell lines to identify multiple opportunities for drug repurposing: Primary screen for control Hh wild type fibroblast cells (AID 1347106); details: Hh wild-type fibroblast viability, CellTiter-Glo luminescence, 48 h; series mostly up to 46 µM; further: nearly all actives have a fitted effect of over 55% in size;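 on activity change, negative = cytotoxic: a drop in luminescence marks cytotoxicity and a rise apparent proliferation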
Outline: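 Cells (500-1,000/well) in growth media were settled 5 h at 37 degrees C, then given compounds for 48 h. Viability was read as CellTiter-Glo luminescence. Primary runs used MIPE at 11 points (0.78 nM-46 µM) and NPC at 8 points (0.59 nM-46 µM); follow-ups used 11 points.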

[3] = qHTS of pediatric cancer cell lines to identify multiple opportunities for drug repurposing: Primary screen for Rh30 cells (AID 1347107); details: Rh30 rhabdomyosarcoma viability, CellTiter-Glo luminescence, 48 h; series mostly up to 46 µM; further: nearly all actives have a fitted effect of over 75% in size
Outline: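 Cells (500-1,000/well) rested 5 h, then received compounds for 48 h; metabolically active cells were measured by CellTiter-Glo luminescence. Final concentrations spanned up to 46 µM (MIPE, 11-point) or 0.59 nM-46 µM (NPC, 8-point) in primary screens, 11-point in follow-ups.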

[4] = qHTS of pediatric cancer cell lines to identify multiple opportunities for drug repurposing: Primary screen for Rh41 cells (AID 1347108); details: Rh41 rhabdomyosarcoma viability, CellTiter-Glo luminescence, 48 h; series mostly up to 46 µM; further: nearly all actives have a fitted effect of over 70% in size;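 on activity change, negative = cytotoxic: luminescence drop marks cytotoxic hits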
Outline: as §1
Potency means the concentration at half of the fitted maximal effect.

For `C=CC(=O)Nc1cc2c(Nc3ccc(F)c(Cl)c3)ncnc2cc1OCCCN1CCOCC1`, the Potency [1] was 23.5 µM (active), the Potency [2] was “inactive” and the Potency [3] was 18.7 µM (active). The Potency [4] was 18.7 µM (active).

With `Clc1ccc2ncc(-c3cccc(NC4CNC4)n3)n2c1` the Potency [1] was “inactive” and the Potency [2] was “inactive”.

For `O=C(Nc1nc2cccc(-c3ccc(CN4CCS(=O)(=O)CC4)cc3)n2n1)C1CC1`, the Potency [1] was 23.5 µM (active) and the Potency [2] was “inactive”.

For `Nc1nc(NCCNc2ncc(-n3ccnc3)c(-c3ccc(Cl)cc3Cl)n2)ccc1[N+](=O)[O-]`, the Potency [1] was 14.8 µM (active).

With `O=C(c1cncc(Br)c1)N1CCC(N2CCCC2)CC1` the Potency [1] was “inactive”, the Potency [2] was “inactive” and the Potency [3] was “inactive”.

With `COc1ccc(CC2c3cc(OC)c(OC)cc3CC[N+]2(C)CCC(=O)OCCCCCOC(=O)CC[N+]2(C)CCc3cc(OC)c(OC)cc3C2Cc2ccc(OC)c(OC)c2)cc1OC` (stereo not given) the activity change, negative = cytotoxic [1] was 0.923% [at 9.22 µM], the activity change, negative = cytotoxic [2] was -1.39% [at 9.22 µM] and the activity change, negative = cytotoxic [3] was 18.3% [at 9.22 µM]. For the same compound, the activity change, negative = cytotoxic [4] was 23.2% [at 9.22 µM].

In the case of `COc1cc2c(Oc3ccc4[nH]c(C)cc4c3F)ncnc2cc1OCCCN1CCCC1`, the Potency [1] is reported as 23.5 µM (active), the Potency [2] is reported as 26.4 µM (active) and the Potency [3] is reported as 23.5 µM (active). For the same compound, the Potency [4] was 18.7 µM (active).

For `CCCCCCCCCC(=O)N[C@@H](Cc1c[nH]c2ccccc12)C(=O)N[C@H](CC(N)=O)C(=O)N[C@@H](CC(=O)O)C(=O)N[C@@H]1C(=O)NCC(=O)N[C@@H](CCCN)C(=O)N[C@@H](CC(=O)O)C(=O)N[C@H](C)C(=O)N[C@@H](CC(=O)O)C(=O)NCC(=O)N[C@H](CO)C(=O)N[C@@H]([C@@H](C)CC(=O)O)C(=O)N[C@@H](CC(=O)c2ccccc2N)C(=O)O[C@@H]1C`, the Potency [1] was “inactive”, the Potency [2] was “inactive” and the Potency [3] was “inactive”. For the same compound, the Potency [4] was “inactive”.

For `COc1cc2ncnc(Nc3ccc(F)c(Cl)c3)c2cc1NC(=O)C=CCN1CCCCC1`, the Potency [1] was “inactive” and the Potency [2] was “inactive”.

With `C1Cc2[nH]nc(-c3nn[nH]n3)c2C1` the Potency [1] was “inactive”, the Potency [2] was “inactive” and the Potency [3] was “inactive”. The Potency [4] was “inactive”.

With `CC[C@H](CO)Nc1nc(NCc2ccccc2)c2ncn(C(C)C)c2n1` the Potency [1] was “inactive” and the Potency [2] was “inactive”.

In the case of `COc1cc(C(C)C)c2c(c1)S(=O)(=O)N(COc1cc(=O)n3cccc(OCCN4CCCCC4)c3n1)C2=O`, the Potency [1] is reported as “inactive” and the Potency [2] is reported as “inactive”.

For `Cc1cc(Nc2cc(N3CCN(C)CC3)nc(C=Cc3ccccc3)n2)n[nH]1`, the Potency [1] was 21.5 µM (active), the Potency [2] was 38.2 µM (active) and the Potency [3] was 34 µM (active). For the same compound, the Potency [4] was 10.8 µM (active).

For `COC(=O)C1=C(C)NC(C)=C(C(=O)OCCN2CCN(C(c3ccccc3)c3ccccc3)CC2)C1c1cccc([N+](=O)[O-])c1` (stereo not given), the Potency [1] was “inactive” and the Potency [2] was “inactive”.

In the case of `CC(C)(O)CCc1ccc(OCc2cc(-c3cccc(OC(F)F)c3)c3ncccc3c2)cc1`, the Potency [1] is reported as “inactive”, the Potency [2] is reported as “inactive” and the Potency [3] is reported as “inactive”. The Potency [4] was “inactive”.

In the case of `CC(C)c1noc(N2CCC(COc3ccc(-c4ccc(S(C)(=O)=O)cc4)nc3)CC2)n1`, the Potency [1] is reported as “inactive”, the Potency [2] is reported as “inactive” and the Potency [3] is reported as “inactive”.

For `Clc1cccc(-n2nnnc2NCc2ccccc2Oc2ccccn2)c1Cl`, the Potency [1] was “inactive” and the Potency [2] was “inactive”.

In the case of `COc1cc2ncn(-c3cc(OCc4ccccc4C(F)(F)F)c(C(N)=O)s3)c2cc1OC`, the Potency [1] is reported as 7.43 µM (active) and the Potency [2] is reported as 18.7 µM (active).

With `Cn1c2cc(S(C)=O)sc2c2cnn(Cc3cccc(N)c3)c(=O)c21` (stereo not given) the Potency [1] was “inactive” and the Potency [2] was “inactive”.

In the case of `CC(O)C1C(=O)N2C(C(=O)O)=C(SC3CNC(C(=O)N(C)C)C3)C(C)C12` (stereo not given), the Potency [1] is reported as “inactive”, the Potency [2] is reported as “inactive” and the Potency [3] is reported as “inactive”. For the same compound, the Potency [4] was “inactive”.

With `COc1cc2c(cc1-c1c(C)noc1C)ncc1[nH]c(=O)n([C@H](C)c3ccccn3)c12` the Potency [1] was 1.87 µM (active), the Potency [2] was 16.6 µM (active) and the Potency [3] was 23.5 µM (active). For the same compound, the Potency [4] was 9.35 µM (active).

With `N#Cc1c(O)c2c(-c3ccc(-c4ccccc4O)cc3)csc2[nH]c1=O` the Potency [1] was “inactive” and the Potency [2] was “inactive”.

For `CC(C)c1ccc(Cn2ccc3c4c(N)nc(NC5CC5)nc4ccc32)cc1`, the Potency [1] was 14.8 µM (active), the Potency [2] was “inactive” and the Potency [3] was 18.7 µM (active). The Potency [4] was 3.72 µM (active).

For `CN(C)c1nc(Cc2ccc(NC(=O)c3ccc4ccccc4c3)cc2)nc(Cl)c1CC(=O)O`, the Potency [1] was “inactive”, the Potency [2] was “inactive” and the Potency [3] was “inactive”. For the same compound, the Potency [4] was “inactive”.

In the case of `COC(=O)C[C@](O)(CCCC(C)(C)O)C(=O)O[C@@H]1C(OC)=C[C@]23CCCN2CCc2cc4c(cc2[C@H]13)OCO4`, the Potency [1] is reported as “inactive” and the Potency [2] is reported as “inactive”.

In the case of `Cn1cc(-c2ccncc2)c(-c2ccc(OCc3ccc4ccccc4n3)cc2)n1`, the Potency [1] is reported as “inactive” and the Potency [2] is reported as “inactive”.
